Source: PubChem BioAssay (Tox21)
Inconclusive results are not listed. Where a call stands in place of a potency, no number is given. Unmarked numbers belong to inactive results. Active and inactive are the calls of the source. Unless noted, calls follow the shape of the dose curve; as a rule, active = well fitted curve in the direction sought with a large enough effect in the repeat runs; inconclusive = weak or mixed curves; inactive = no such curve, though single readings can be large; an effect the other way counts as inactive or inconclusive.

Test system: not listed separately
Assay: qHTS assay to identify small molecule antagonists of the vitamin D receptor (VDR) signaling pathway - cell viability counter screen (AID 743225); also: nearly all actives have a fitted effect of over 50% in size; also: potency is read from the fitted curve at half-maximal effect
Conditions: VDR-bla HEK293T viability, CellTiter-Glo luminescence, 16 h; series mostly up to 61 µM
In short: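 VDR-UAS-bla HEK 293T cells were plated and incubated 4 h at 37C, then dosed with compound plus 3 nM (final) 1-alpha,25-dihydroxyvitamin D3 for 16 h. After the 2 h beta-lactamase read, viability in the same wells was read as CellTiter-Glo luminescence after 30 min at room temperature.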

Compound | Potency
CCCC(CC)CCCCCCCN (configuration not stated) | inactive
CCCCCCCCCCCCN(CCO)CCO | 43.5 µM (active)
CCN(CC)c1ccc(N)cc1 | inactive

Test system: not listed separately
Assay: qHTS assay to identify small molecule agonists of the endoplasmic reticulum stress response signaling pathway - cell viability counter screen (AID 1159517; calls by dose curve; also: nearly all actives have a fitted effect of over 50% in size; also: potency is read from the fitted curve at half-maximal effect)
Conditions: ESRE-bla HeLa viability, CellTiter-Glo luminescence, 5 h; series mostly up to 61 µM
In short: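 In parallel with the ESRE reporter read, cytotoxicity was scored by CellTiter-Glo luminescence (30 min, room temperature) on HeLa ESRE-bla cells dosed for 5 hr.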

Compound | Potency
CCCC(CC)CCCCCCCN (configuration not stated) | 39.9 µM (active)
COc1ccccc1OCCNCC(O)COc1cccc2[nH]c3ccccc3c12 (configuration not stated) | inactive
CCCCCCCCCCCCN(CCO)CCO | 43.5 µM (active)
Cc1c(-c2ccc(O)cc2)n(Cc2ccc(OCCN3CCCCCC3)cc2)c2ccc(O)cc12 | inactive
CCN(CC)c1ccc(N)cc1 | inactive

Test system: not listed separately
Assay: qHTS assay to identify small molecule antagonists of the retinoid-related orphan receptor gamma (ROR-gamma) signaling pathway - cell viability counter screen (AID 1159520); also: nearly all actives have a fitted effect of over 50% in size
Conditions: Tet-on RORgamma CHO cells viability, ATP luminescence, 16 h; series mostly up to 92.4 µM
In short: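 Tet-on ROR gamma CHO cells were given compounds for 2 hr, then doxycycline hyclate at 1 uM final, and incubated 16 hr at 37 C. Viability was measured as ATP content by CellTiter-Glo luminescence.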

Compound | Potency | activity, negative = cytotoxicity
CCO[Si](C)(C)OCC | inactive | –
C=CC(C)C#N (configuration not stated) | inactive | –
COc1cccc(O)c1 | inactive | –
CCOCOCC | inactive | –
Cc1cnccn1 | inactive | –
Clc1cc(Cl)c(-c2c(Cl)c(Cl)cc(Cl)c2Cl)cc1Cl | inactive | –
Cn1cccc1 | inactive | –
O=C1OC(=O)c2ccc3c4c(ccc1c24)C(=O)OC3=O | inactive | –
CCCCCCCCC(C)=O | inactive | –
CC1=CP(=O)(c2ccccc2)CC1 (configuration not stated) | inactive | –
O=S(=O)(O)c1cc(S(=O)(=O)O)c2ccc3c(S(=O)(=O)O)cc(S(=O)(=O)O)c4ccc1c2c43 | – | 3.7% [at 19 µM]
CCCCCCCC(=O)OCC | inactive | –
CCN(CC)c1cccc(C)c1 | inactive | –
CCCCCCCCCCCCCCCCCO | – | -0.0509% [at 19 µM]
Cc1cccc(N(C)C)c1 | inactive | –
CN1CN(C)CN(C)C1 | inactive | –

Compound | Potency | activity, negative = cytotoxicity
CC1=CCC(=O)O1 | inactive | –
CC(=O)OC1CCCCC1 | inactive | –
CCC(C)C(=O)OC (configuration not stated) | inactive | –
C#CC(O)CCC (configuration not stated) | inactive | –
CC(C)=CCCC(C)CCOC(=O)C(C)C (configuration not stated) | inactive | –
CCCCCCCOC(=O)c1ccccc1C(=O)OCCCCCCC | inactive | –
CS(C)(=O)=O | inactive | –
CCc1ccc(C)nc1 | inactive | –
CC1CCCCC1 | inactive | –
O=c1cccc[nH]1 | inactive | –
CCOC(=O)CC(C)O (configuration not stated) | inactive | –
CN(C)CCN1CCOCC1 | inactive | –
CCOC(=O)CN | inactive | –
CC1(C)C(=O)N(CO)C(=O)N1CO | inactive | –
CCOB(OCC)OCC | inactive | –

Molecular target: Nuclear receptor ROR-gamma (Homo sapiens) (UniProt P51449)
Assay: qHTS assay to identify small molecule antagonists of the retinoid-related orphan receptor gamma (ROR-gamma) signaling pathway (AID 1159521;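 also: CHO cells with doxycycline inducible ROR-gamma driving an RORE luciferase reporter; top concentration of the series differs between compounds; nearly all actives have a fitted effect of over 50% in size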)
Conditions: Tet-on RORgamma CHO cells, RORE-luciferase, 16 h; series mostly up to 92.4 µM
In short: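 Tet-on ROR-gamma CHO cells with ROR response element-luciferase reporter; compounds added 2 hr before 1 uM doxycycline induction, then 16 hr at 37 C. Antagonism scored as decreased ONE-Glo luminescence.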

Compound | Potency | activity change, negative = inhibition
CCO[Si](C)(C)OCC | inactive | –
C=CC(C)C#N (configuration not stated) | inactive | –
COc1cccc(O)c1 | inactive | –
CCOCOCC | inactive | –
Cc1cnccn1 | inactive | –
Clc1cc(Cl)c(-c2c(Cl)c(Cl)cc(Cl)c2Cl)cc1Cl | inactive | –
Cn1cccc1 | inactive | –
O=C1OC(=O)c2ccc3c4c(ccc1c24)C(=O)OC3=O | inactive | –
CCCCCCCCC(C)=O | inactive | –
CC1=CP(=O)(c2ccccc2)CC1 (configuration not stated) | inactive | –
O=S(=O)(O)c1cc(S(=O)(=O)O)c2ccc3c(S(=O)(=O)O)cc(S(=O)(=O)O)c4ccc1c2c43 | – | 12.6% [at 19 µM]
CCCCCCCC(=O)OCC | inactive | –
CCN(CC)c1cccc(C)c1 | inactive | –
CCCCCCCCCCCCCCCCCO | – | -0.415% [at 19 µM]
Cc1cccc(N(C)C)c1 | inactive | –
CN1CN(C)CN(C)C1 | inactive | –

Compound | Potency | activity change, negative = inhibition
CC1=CCC(=O)O1 | inactive | –
CC(=O)OC1CCCCC1 | inactive | –
CCC(C)C(=O)OC (configuration not stated) | inactive | –
C#CC(O)CCC (configuration not stated) | inactive | –
CC(C)=CCCC(C)CCOC(=O)C(C)C (configuration not stated) | inactive | –
CCCCCCCOC(=O)c1ccccc1C(=O)OCCCCCCC | inactive | –
CS(C)(=O)=O | inactive | –
CCc1ccc(C)nc1 | inactive | –
CC1CCCCC1 | inactive | –
O=c1cccc[nH]1 | inactive | –
CCOC(=O)CC(C)O (configuration not stated) | inactive | –
CN(C)CCN1CCOCC1 | inactive | –
CCOC(=O)CN | inactive | –
CC1(C)C(=O)N(CO)C(=O)N1CO | inactive | –
CCOB(OCC)OCC | inactive | –

Test system: not listed separately
Assay: qHTS assay to identify small molecule agonists of the AP-1 signaling pathway - cell viability counter screen (AID 1159525; calls by dose curve; also: nearly all actives have a fitted effect of over 55% in size)
Conditions: ME-180 (cervical carcinoma) AP-1-bla cells viability, ATP luminescence, 5 h; series mostly up to 76.8 µM
In short: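 Same-well cytotoxicity counter screen of the Tox21 10K library in ME-180 cells. The readout is ATP-dependent luminescence after 5 h compound treatment. Data are normalised to DMSO and tetra n-octyl ammonium bromide controls.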

Compound | Potency | viability change, negative = cytotoxic
CCO[Si](C)(C)OCC | inactive | –
CCCC(CC)CCCCCCCN (configuration not stated) | inactive | –
C=CC(C)C#N (configuration not stated) | inactive | –
COc1cccc(O)c1 | inactive | –
CCOCOCC | inactive | –
Cc1cnccn1 | inactive | –
Clc1cc(Cl)c(-c2c(Cl)c(Cl)cc(Cl)c2Cl)cc1Cl | inactive | –
Cn1cccc1 | inactive | –
O=C1OC(=O)c2ccc3c4c(ccc1c24)C(=O)OC3=O | inactive | –
CCCCCCCCC(C)=O | inactive | –
CC1=CP(=O)(c2ccccc2)CC1 (configuration not stated) | inactive | –
O=S(=O)(O)c1cc(S(=O)(=O)O)c2ccc3c(S(=O)(=O)O)cc(S(=O)(=O)O)c4ccc1c2c43 | – | -1.68% [at 15.8 µM]
CCCCCCCC(=O)OCC | inactive | –
CCN(CC)c1cccc(C)c1 | inactive | –
CCCCCCCCCCCCCCCCCO | – | -0.925% [at 15.8 µM]
Cc1cccc(N(C)C)c1 | inactive | –

Compound | Potency | viability change, negative = cytotoxic
CN1CN(C)CN(C)C1 | inactive | –
CC1=CCC(=O)O1 | inactive | –
CC(=O)OC1CCCCC1 | inactive | –
CCC(C)C(=O)OC (configuration not stated) | inactive | –
C#CC(O)CCC (configuration not stated) | inactive | –
CC(C)=CCCC(C)CCOC(=O)C(C)C (configuration not stated) | inactive | –
CCCCCCCOC(=O)c1ccccc1C(=O)OCCCCCCC | inactive | –
CS(C)(=O)=O | inactive | –
CCc1ccc(C)nc1 | inactive | –
CC1CCCCC1 | inactive | –
O=c1cccc[nH]1 | inactive | –
CCOC(=O)CC(C)O (configuration not stated) | inactive | –
CN(C)CCN1CCOCC1 | inactive | –
CCOC(=O)CN | inactive | –
CC1(C)C(=O)N(CO)C(=O)N1CO | inactive | –
CCOB(OCC)OCC | inactive | –
